Assay outcomes: PubChem BioAssay, Broad Institute
miR-122 inh: miR-122 sensor activation; activation, % at 12.5 µM; 340,000 tested, 0.14% active; AID 623901; Huh7 psiCHECK-miR122 Renilla luciferase sensor, 48 h;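 active means mean activation of 30% or more, with every replicate also reaching 30%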;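 further: 0% = median of neutral control wells and 100% = median of positive control wells; higher luciferase signal means stronger suppression of miR-122 activity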
An asterisk follows results filed as active. Only a selection was taken, and hits are over-represented in it overall.

SMILES	miR-122 inh
COc1ccc(C#Cc2ccc3c(c2)O[C@H](CN(C)C(=O)CN2CCOCC2)[C@H](C)CN([C@H](C)CO)S3(=O)=O)cc1	50*
C[C@@H]1CN([C@@H](C)CO)C(=O)c2cc(-c3cccc(F)c3)cnc2O[C@H]1CN(C)C(=O)C1CCOCC1	2
CCCNC(=O)N(C)C[C@@H]1Oc2cc(C#CCOC)ccc2S(=O)(=O)N([C@@H](C)CO)C[C@H]1C	-19
Cc1ccc(-c2ccc3c(c2)O[C@H](CN(C)Cc2cccc(C(=O)O)c2)[C@@H](C)CN([C@H](C)CO)S3(=O)=O)cc1	-16
C[C@H](CO)N1C[C@H](C)[C@H](CN(C)C(=O)Nc2ccc(F)cc2)Oc2ncc(-c3cccnc3)cc2C1=O	6
COc1cccc(NS(=O)(=O)c2ccc(Br)s2)c1	-218
COc1ccc(S(=O)(=O)Nc2cc(C)cc(C)n2)c2ccccc12	31*
C[C@@H]1CN([C@H](C)CO)S(=O)(=O)c2ccc(Br)cc2O[C@H]1CN(C)Cc1ccccn1	1
C[C@@H]1CN([C@@H](C)CO)C(=O)c2cc(-c3ccc(F)cc3)cnc2O[C@H]1CN(C)Cc1ccc(C(=O)O)cc1	5
CC(C)C(=O)Nc1ccc2c(c1)C(=O)N(C)[C@H]1CC[C@@H](CC(=O)NCC3CC3)O[C@@H]1CO2	-92
C[C@@H]1CN([C@H](C)CO)C(=O)c2cc(-c3ccncc3)cnc2O[C@H]1CN(C)C(=O)c1ccccc1F	4
C/C=C/c1cnc2c(c1)C(=O)N([C@H](C)CO)C[C@@H](C)[C@@H](CN(C)C(=O)Nc1cccc(OC)c1)O2	-10
CO[C@@H]1CN(C)C(=O)c2cc(NC(=O)c3ccc(F)cc3)ccc2OC[C@@H](C)N(C)C[C@H]1C	-3
Cc1ccccc1-c1ccc2c(c1)O[C@@H](CN(C)C(=O)Nc1ccccc1)[C@@H](C)CN([C@@H](C)CO)S2(=O)=O	-4
COCC(=O)N(C)C[C@H]1Oc2cc(C#CC3CC3)ccc2S(=O)(=O)N([C@H](C)CO)C[C@@H]1C	-2
COCC(=O)N1[C@H](CO)[C@H]2c3ccccc3N(C(=O)c3ccccc3F)C[C@H]21	44*
CCC(=O)N1C[C@@H](C)[C@H](OC)CN(C)C(=O)c2ccc(NC(=O)C3CCCCC3)cc2OC[C@@H]1C	2
Nc1ccc(Oc2ccc(Br)cc2)cc1	35*
CO[C@@H]1CN(C)C(=O)c2cc(NC(C)=O)ccc2OC[C@H](C)N(C(=O)c2ccccc2)C[C@@H]1C	-1
C[C@@H]1CN([C@H](C)CO)C(=O)Cc2cc(NS(=O)(=O)c3ccc(Cl)cc3)ccc2O[C@@H]1CN(C)C(=O)Nc1ccc(C(F)(F)F)cc1	-103
C[C@@H]1CN([C@H](C)CO)C(=O)c2cc(C#Cc3ccc(F)cc3)cnc2O[C@@H]1CN(C)Cc1ccccn1	-2
C[C@H]1CN([C@@H](C)CO)C(=O)c2cc(-c3ccc(F)cc3)cnc2O[C@@H]1CN(C)C(=O)c1ccccn1	5
Cc1ccc(S(=O)(=O)N(C)C[C@H]2Oc3cc(C#CC4CCCC4)ccc3S(=O)(=O)N([C@@H](C)CO)C[C@@H]2C)cc1	-62
C[C@@H]1CN([C@H](C)CO)C(=O)c2cc(C3=CCCCC3)cnc2O[C@H]1CN(C)Cc1ccccc1C(=O)O	-16
COc1ccc(C#Cc2ccc([C@@H]3[C@H](CO)N4CCCCN(C(=O)Nc5ccccc5)C[C@@H]34)cc2)cc1	36*
SMILES	miR-122 inh
C[C@H](CO)N1C[C@H](C)[C@@H](CN(C)C(=O)C2CCC2)Oc2cc(C#CC(C)(C)O)ccc2S1(=O)=O	-9
C[C@@H]1CN([C@H](C)CO)S(=O)(=O)c2ccc(C#CCN(C)C)cc2O[C@H]1CN(C)CC1CCCC1	-22
C[C@H](CO)N1C[C@H](C)[C@@H](CN(C)Cc2ccccc2C(=O)O)Oc2cc(-c3ccccc3)ccc2S1(=O)=O	-28
COc1cccc(C#Cc2cnc3c(c2)C(=O)N([C@@H](C)CO)C[C@@H](C)[C@H](CN(C)C(=O)C2CCCCC2)O3)c1	5
Cc1ccccc1-c1ccc2c(c1)O[C@H](CN(C)C(=O)Nc1ccccc1)[C@H](C)CN([C@@H](C)CO)S2(=O)=O	-12
COc1cccc(-c2cnc3c(c2)C(=O)N([C@H](C)CO)C[C@H](C)[C@@H](CN(C)C(=O)Nc2ccccc2F)O3)c1	7
C/C=C/c1cnc2c(c1)C(=O)N([C@H](C)CO)C[C@@H](C)[C@@H](CN(C)S(=O)(=O)c1ccc(C)cc1)O2	4
CCCNC(=O)N(C)C[C@H]1Oc2cc(-c3ccccc3)ccc2S(=O)(=O)N([C@@H](C)CO)C[C@@H]1C	-34
C[C@H](CO)N1C[C@H](C)[C@H](CN(C)Cc2ccc(C(=O)Nc3ccccc3N)cc2)Oc2ccc(NC(=O)C3CCCCC3)cc2CC1=O	-95
Cc1cc(C)cc(NS(=O)(=O)c2ccc(NC(=S)NC(=O)c3cccs3)cc2)c1	-133
C[C@@H]1CN([C@@H](C)CO)C(=O)c2cc(C#Cc3ccccn3)cnc2O[C@H]1CN(C)C(=O)CCN1CCCCC1	-2
CC(=O)N(C)C[C@@H]1Oc2cc(C#CC3(O)CCCC3)ccc2S(=O)(=O)N([C@H](C)CO)C[C@@H]1C	5
CO[C@H]1CN(C)C(=O)c2cc(NC(=O)NC(C)C)ccc2OC[C@H](C)N(C(=O)NC(C)C)C[C@@H]1C	-5
COc1cccc(-c2cnc3c(c2)C(=O)N([C@H](C)CO)C[C@@H](C)[C@H](CN(C)Cc2cccnc2)O3)c1	2
CSc1cccc(NS(=O)(=O)c2cc(Br)cnc2N)c1	-106
COCC#Cc1ccc2c(c1)O[C@H](CN(C)C(C)=O)[C@@H](C)CN([C@@H](C)CO)S2(=O)=O	-2
COc1cccc(-c2ccc3c(c2)O[C@@H](CN(C)C(=O)C2CCCCC2)[C@@H](C)CN([C@H](C)CO)S3(=O)=O)c1	0
Cc1cc(C)cc(OCC(O)CN2CCC(CN3C(=O)c4cccc5cccc(c45)C3=O)CC2)c1 (stereo not drawn)	67*
C[C@@H]1CN([C@@H](C)CO)C(=O)c2cc(NC(=O)Nc3ccc(C(F)(F)F)cc3)ccc2O[C@@H]1CN(C)CC1CCCCC1	40*
COc1ccc(NC(=O)N(C)C[C@@H]2Oc3ncc(C4=CCCC4)cc3C(=O)N([C@H](C)CO)C[C@H]2C)cc1	-6
COc1cccc(NC(=O)N(C)C[C@@H]2Oc3ncc(C#Cc4cccnc4)cc3C(=O)N([C@H](C)CO)C[C@@H]2C)c1	3
COc1ccc(-c2ccc(C#N)c(OC(=O)c3c(Cl)cccc3Cl)n2)cc1	32*
COc1ccc(OC)c(NS(=O)(=O)c2ccc(N3CCCC3=O)cc2)c1	-120
COc1cccc(NS(=O)(=O)c2c(C)cc(C)cc2C)c1	-399
C/C=C/c1cnc2c(c1)C(=O)N([C@@H](C)CO)C[C@H](C)[C@@H](CN(C)C(=O)c1cccnc1)O2	-20
C[C@@H]1CN([C@@H](C)CO)S(=O)(=O)c2ccc(C#Cc3cccc(F)c3)cc2O[C@H]1CN(C)C(=O)CN1CCOCC1	-2
C/C=C/c1cnc2c(c1)C(=O)N([C@@H](C)CO)C[C@H](C)[C@@H](CN(C)C(=O)Nc1ccccc1F)O2	-3
C[C@H](CO)N1C[C@H](C)[C@H](CN(C)C(=O)Nc2ccc(F)cc2)Oc2cc(C#CC3(O)CCCC3)ccc2S1(=O)=O	-1
COc1cccc(C#Cc2ccc3c(c2)O[C@H](CN(C)C(=O)CN2CCOCC2)[C@H](C)CN([C@@H](C)CO)S3(=O)=O)c1	-28
COCC(=O)N(C)C[C@H]1Oc2cc(C#Cc3cccnc3)ccc2S(=O)(=O)N([C@@H](C)CO)C[C@H]1C	59*
